# Compound activity deposited in PubChem by National Center for Advancing Translational Sciences (NCATS).
# Pf growth 96h: P. falciparum growth inhibition at 96 hours | P. falciparum luciferase reporter growth, 96 h | Potency, µM (highest dose often 28.7 µM), for the others: top-dose activity change, negative = inhibition, actives largely listed as inhibitors | 6.9% of 320,000 active | AID 504834; note: potency is the fitted concentration of half-maximal effect; % is set by controls: 0 for no effect and ±100 for the full control effect
#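 P. falciparum expressing integrated firefly luciferase, in erythrocytes at 2% hematocrit, 0.05% parasitemia, incubated with compounds 96 h at 37 C, 5% CO2. Growth inhibition read as loss of luminescence; two-generation exposure targets delayed-death apicoplast inhibitors.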
# Shiga toxin inh: inhibitors of Shiga toxin in Vero cells; Vero cells, Shiga toxin protein synthesis inhibition reporter; inhibition, % at 38.7 µM; 9.2% of 290,000 active; AID 2315; in the data active = inhibition mostly above about 28%, no sharp cut-off; inactive = mostly below about 43%; note: 0% is about no effect
# HCV inhibitor: blocks hepatitis C virus; Huh7.5.1 HCVcc-Cre infection, luciferase reporter, 44 h; Potency, µM (titrated, usually from 41.8 µM), without a hit: top-dose activity change, negative = inhibition, usual class: inhibitors; 3.4% of 340,000 active; AID 651820; note: potency is the fitted concentration of half-maximal effect; % is set by controls: 0 for no effect and ±100 for the full control effect
#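 HCVcc-Cre virus at an moi near 0.5 was added right after compound to cells cultured 4 h from seeding (1,000 cells/well). Luciferase activity was determined 44 h later, 15 min after substrate addition at RT.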
# Pf growth 48h: inhibits P. falciparum growth in the first generation, 48 h | P. falciparum luciferase growth in erythrocytes, 48 h | Potency, µM (series often up to 28.7 µM), without a hit: at the highest dose activity change, negative = inhibition, actives largely listed as inhibitors | 5.9% of 310,000 active | AID 504832; note: potency is the fitted concentration of half-maximal effect; % is set by controls: 0 for no effect and ±100 for the full control effect
#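 Cell-based growth assay: transgenic P. falciparum expressing firefly luciferase, cultured in red cells within RPMI 1640 containing 0.5% w/v Albumax, 24 mM bicarbonate and gentamycin. A drop in luciferase activity indicates inhibition.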
# Cycloheximide cs: counter-screen for Shiga toxin inhibitors: cycloheximide protein synthesis inhibition; AID 2314; max response, %; cell reporter, cycloheximide protein synthesis inhibition counterscreen; 12% of 300,000 active; in the data active = max response mostly above about 13%, no sharp cut-off; inactive = mostly below about 14%; note: read at 38.3 µM for the half of the compounds with a filed dose; 0% is about no effect
# HCMV inh: blocks human cytomegalovirus replication. HFF cells, HCMV-luciferase reporter, 72 h; hits give low values. activity change, negative = inhibition, % at 57.5 µM. 4.5% of 410,000 active; in the data active = activity change below about -60%; inconclusive = no clear call, values can overlap the other calls; inactive = above about -39%; note: % is set by controls: 0 for no effect and ±100 for the full control effect
#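 HFF cells seeded 16 h at 37C, treated with compounds, infected with luciferase-reporter HCMV at MOI 1 PFU/cell; luciferase read at 72 h post infection, normalized to buffer-only and Salinomycin controls.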
# Active calls of the source: *; i = inactive; u = inconclusive; x = no result shown; + = active, no number; ! = repeats disagree. This is a sample that favours compounds with a hit; in the whole collection about 21% have one here. Unless noted, calls come from the whole dose curve; as a rule, active = well fitted inhibition curve with a large enough effect; inconclusive = small, poorly fitted or top-dose-only effect, or another doubt; inactive = no such curve, though single readings can be large or run the other way.
SMILES,Pf growth 96h,Shiga toxin inh,HCV inhibitor,Pf growth 48h,Cycloheximide cs,HCMV inh
Nc1cccc(Nc2ncnc3ccccc23)c1,-21%,x,-9%,-3%,1,-9
Cc1ccccc1-n1c(/C=C/c2ccccc2F)nc2ccccc2c1=O,x,x,x,x,x,-85*
N=c1c(C(=O)NCCN2CCOCC2)cc2c(=O)n3ccccc3nc2n1CCCN1CCOCC1,39%,-4,9%,u,-9,55
COc1ccccc1/C=C/C(=O)c1ccc(Cl)cc1,u,83*,u,u,42*,14
CC1C(=O)N2CCCc3cc(NC(=O)C(=O)NCCc4ccccc4)cc1c32 (stereo not drawn),13µM*,x,10%,u,x,-14
Cc1ccc(CCNC(=O)c2ccc3c(c2)c(C)c(C)n3Cc2ccccc2)cc1,x,x,x,x,x,0
O=C(NC1CCC1)C1CCC(=O)N(Cc2ccccc2F)C1 (stereo not drawn),u,8,-8%,u,32*,41
COc1ccc(C(C)=O)cc1COC(=O)CCNS(=O)(=O)c1ccc(C)c(C)c1,u,x,2%,-7%,x,-28
Cc1csc(NC(=O)CCN2C(=O)c3ccccc3S2(=O)=O)n1,10%,55*,-2%,11%,16,-11
O=C(NCc1ccco1)c1ccc(-c2ccccc2Cl)o1,-29%,49,14%,11%,43*,4
O=C1CCCC2=C1C(c1ccc(Cl)cc1)C1C(=O)c3ccccc3C1=N2 (stereo not drawn),u,-10,u,u,0,-70*
O=C(COc1ccc(Br)cc1CO)N1CCCc2ccccc21,u,-1,-4%,u,0,-30
Cc1cc(C(=O)CN2C(=O)CCC2=O)c(C)n1Cc1ccccc1,u,20,8%,x,30*,12
COC(=O)[C@]12CCCCC=C1N(Cc1ccco1)C(=O)[C@H](CC(=O)NCCc1ccccc1OC)C2,x,x,x,x,x,15
Cc1ccc(Cl)cc1N1CCN(C(=O)C2CCCN(S(=O)(=O)c3ccc(Br)s3)C2)CC1 (stereo not drawn),x,x,x,x,x,2
C=CCN(c1ccc(C(=O)Nc2ccc(C)cc2)cc1)S(C)(=O)=O,116%,16,-23%,-14%,-2,-38
Cc1cccc(NC(=O)/C=C/c2ccc([N+](=O)[O-])s2)c1,2.6µM*,21,11µM*,u,1,-98*
CCn1cc(-c2csc(N)n2)c(C)n1,u,14,-9%,3%,11,39
CC(C)CC(NC(=O)NC(CCC(=O)O)C(=O)O)C(=O)O (stereo not drawn),x,-7,x,x,-3,x
Nc1ncnc2c1ncn2[C@@H]1O[C@H](CNCC#Cc2ccccc2)[C@@H](O)[C@H]1O,x,x,-7%,x,x,x
Cc1ccc(CSCC2Nc3ccc(C(=O)N4CCN(c5cccc(C)c5)C(C)C4)cc3NC2=O)cc1 (stereo not drawn),14%,-2,x,u,-6,x
Cc1ccc(C(C(=O)NCc2ccco2)N(CCc2ccccc2)C(=O)Cn2nnc3ccccc32)o1 (stereo not drawn),x,40,-2%,13µM*,9,41
COc1cccc(C(=O)NCCc2sc(-c3cccc(C)c3)nc2C)c1,x,x,x,x,x,5
COc1ccc(-c2c(-c3ccccc3OC)sc3ccccc23)cc1OC,9.3µM*,-13,u,u,-3,-9
COc1ccc2c(ccc[n+]2CC(=O)c2ccccc2)c1,0%,7,13%,-22%,0,-5
SMILES,Pf growth 96h,Shiga toxin inh,HCV inhibitor,Pf growth 48h,Cycloheximide cs,HCMV inh
CCOc1ccccc1NC(=O)Cn1c(=O)nc(-c2ccccc2F)c2cc(Cl)ccc21,x,x,x,x,x,29
CN1CCN(C2=C(Cl)C(=O)N(c3ccc(Cl)c(Cl)c3)C2=O)CC1,63%,66,-19%,2%,23*,x
Cc1cc(C(=O)NCC(=O)OC(C(=O)Nc2cc(C(F)(F)F)ccc2Cl)c2ccccc2)ccc1[N+](=O)[O-] (stereo not drawn),u,-2,-28%,x,-3,-12
FC(F)(F)c1cnc(COc2cc(Cl)cc(Cl)c2)c(Cl)c1,-13%,13,2%,6%,-2,u
CCN1CCN(Cc2ccc(NC(=O)c3ccc(C)c(NC(=O)c4cccc5[nH]ccc45)c3)cc2C(F)(F)F)CC1,10µM*,94*,9%,12µM*,53*,-99*!
CC(C)(C)c1nnc(NC(=O)c2cccs2)s1,-8%,75*,10%,104%,71*,28
COc1ccc(CNC(=O)c2cc(C3CC3)on2)cc1,-16%,81,-6%,x,25*,62
CCOc1ccc(N(CC(=O)Nc2cccnc2)S(C)(=O)=O)cc1,-29%,-18,-12%,-3%,-5,-19
CCOCCCNC(=O)c1ccc2c(c1)ncn2-c1ccc(C)cc1C,u,-3,-3%,u,-3,-29
Cc1ccc(CN2CCN(C3CCNCC3)C(=O)C2=O)cc1,x,x,x,x,x,-3
CCOc1ccc(OCCOC(=O)CN(C)S(=O)(=O)c2ccc(NC(C)=O)cc2)cc1,32%,x,9%,u,x,-11
COc1ccc(-c2cc3c(=O)n(CC(=O)NCCCN4CCN(Cc5ccccc5)CC4)ncn3n2)cc1,-2%,31,u,29%,28*,-27
CCOC(=O)c1ccc(N=C2NC(=O)CS2)cc1,129%,-2,12%,6%,-2,-9
CC(NC(=O)c1cc(COc2ccc3ncccc3c2)on1)c1ccc(F)cc1 (stereo not drawn),-2%,7,2.2µM*,u,5,-85*
COc1ccc2c(CSc3nc4nc(C)cc(C)n4n3)cc(=O)oc2c1,8%,3,-27%,13µM*,1,-6
COC(=O)c1ccc(C23CC4(C2)[C@H](CN(CC2CCCCC2)[C@@H]4c2ccccc2)C3c2ccc(Cl)nc2)cc1 (stereo partly drawn),9.3µM*,0,2%,9.3µM*,2,14
COc1ccc(-n2ncc(C(=O)NCCc3ccsc3)c2C2CCN(C(=O)OC(C)(C)C)CC2)cc1,x,x,x,x,x,+
O=C(COc1ccccc1)c1cn(CC(=O)N2CCOCC2)c2ccccc12,-5%,22,u,1%,6,34
